# Results reported in PubChem BioAssay (NCI).
# Compounds without any hit were thinned out: in the full panel of roughly 83,000, 20% have a hit.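 Cell lines were cultured in 96-well plates, exposed to a single compound concentration, and assessed for percent growth 48 hours later.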 A number with no mark means an inactive call. The source made the active and inactive calls. The calls were made as follows: active = growth percent below 10; inactive = the rest.
# Tests used:
# Assay in all cases: NCI-60 one-dose screen, 48 h (100 = growth as untreated, 0 = no growth, -100 = all killed)
# [1] = system: DU-145 prostate; conditions: 10 µM unless noted
# [2] = system: K-562 leukemia; conditions: 10 µM unless noted
# [3] = system: MALME-3M melanoma; conditions: 10 µM unless noted
# [4] = system: RXF 393 renal; conditions: 10 µM unless noted
# [5] = system: SF-295 CNS; conditions: 10 µM unless noted
# [6] = system: UACC-257 melanoma; conditions: 10 µM unless noted
# [7] = system: M14 melanoma; conditions: 10 µM unless noted
# [8] = system: SK-MEL-5 melanoma; conditions: 10 µM unless noted
# [9] = system: UACC-62 melanoma; conditions: 10 µM unless noted
# [10] = system: LOX IMVI melanoma; conditions: 10 µM unless noted
# [11] = system: SK-MEL-2 melanoma; conditions: 10 µM unless noted
# [12] = system: A498 renal; conditions: 10 µM unless noted
# [13] = system: HL-60(TB) leukemia; conditions: 10 µM unless noted
# [14] = system: CCRF-CEM leukemia; conditions: 10 µM unless noted
# [15] = system: SR leukemia; conditions: 10 µM
# [16] = system: OVCAR-4 ovarian; conditions: 10 µM unless noted
# [17] = system: IGROV1 ovarian; conditions: 10 µM
# [18] = system: OVCAR-3 ovarian; conditions: 10 µM unless noted
# [19] = system: BT-549 breast; conditions: 10 µM
# [20] = system: HCC-2998 colon; conditions: 10 µM unless noted
SMILES,growth [1],growth [2],growth [3],growth [4],growth [5],growth [6],growth [7],growth [8],growth [9],growth [10],growth [11],growth [12],growth [13],growth [14],growth [15],growth [16],growth [17],growth [18],growth [19],growth [20]
Oc1ccc(O)c2c1C1(Cl)C(Cl)=C(Cl)C2(Cl)C1(Cl)Cl,63.2%,27.5%,20%,29.8%,21.7%,46.6%,32.6%,42.3%,37.1%,43.1%,31.3%,34.9%,31%,56.9%,34.9%,54.1%,38.3%,40.4%,29.2%,–
O=C(CCCN1CCC2(CC1)C(=O)NCN2c1ccc(F)cc1)c1ccc(F)cc1,122%,113%,94.7%,102%,180%,104%,97.3%,104%,90.5%,106%,84.9%,106%,100%,96.9%,99.2%,108%,71.9%,124%,97.3%,100%
O=C(c1cccs1)C1NO[N+]([O-])=C1c1cccs1 (stereo not given),120%,37.4%,-55.3% (active),-25.1% (active),107%,46.2%,-40.2% (active),112%,88.7%,-100% (active),–,113%,9.45% (active),-40.3% (active),22.4%,–,7.37% (active),-10.4% (active),88.7%,96.5%
O=C(O)c1[nH]c(=O)[nH]c(=O)c1F,96.6%,107%,113%,103%,89.2%,103%,–,–,79.6%,84.6%,110%,82.5%,117%,78.4%,91.7%,112%,95.1%,106%,111%,64.9%
[Cl][Hg][n]1cnc2c(Cl)c(Cl)c(Cl)cc21,100%,96.5%,97.6%,140%,96.1%,96.2%,94.5%,102%,86.5%,79.6%,–,104%,99.9%,102%,80.1%,109%,99.7%,94.5%,112%,107%
CCC(/C=C(C)/C=C/C(=O)c1c(O)c(-c2ccc(O)cc2)c[nH]c1=O)CO (stereo not given),9.29% (active),7.07% (active),–,104%,81.1%,92.4%,104%,99.9%,99.8%,87.2%,88.7%,70.9%,4.76% (active),7.28% (active),19.9%,–,–,41.8%,78.8%,106%
C/C(=C\c1cc(C(F)(F)F)n(-c2ccc(N)cc2)n1)[C@@H]1C[C@@H]2O[C@]2(C)CCC[C@H](C)[C@H](O)[C@@H](C)C(=O)C(C)(C)[C@@H](O)CC(=O)O1,-23.9% (active),6.37% (active),58.1%,-8.53% (active),2.01% (active),26.6%,-14.3% (active),–,–,4.2% (active),–,-0.114% (active),0.265% (active),12.8%,-16.4% (active),44.7%,31.1%,-0.038% (active),-2.85% (active),8.18% (active)
COc1cc(C2(C#N)CCN(C)CC2)cc(OC)c1OC,113%,97.5%,113%,114%,98.8%,108%,90.9%,107%,94.3%,93.8%,109%,88.4%,95%,116%,91.2%,104%,109%,–,101%,–
CNc1ccc(C(=O)CC(O)CCC(C)C2OC(=O)CC(O)CC(=O)CC(O)CC(O)CC(O)CC(O)CC3(O)CC(O)C(C(=O)OC)C(CC(O[C@@H]4O[C@H](C)[C@@H](O)[C@H](N)[C@@H]4O)/C=C/C=C/C=C/C=C/C=C/C=C/C=C/C2C)O3)cc1 (stereo not given in full),-75.3% (active),34.5%,-78.6% (active),-20% (active),20.2%,-79.7% (active),-47.5% (active),2.72% (active),3.05% (active),-8.67% (active),-8.57% (active),-54.2% (active),–,14.9%,-11.5% (active),-10.5% (active),3.21% (active),-15% (active),-16.8% (active),-43.9% (active)
